Test results from PubChem BioAssay.

Legend:
[1] = test system: Human papillomavirus type 1a protein E7 (residues 44-93); assay: small molecules binding HPV E7 44-93 – biochemical, small-molecule microarray, residues 44-93, 635 nm fluorescence, primary screen (AID 1108); conditions: fluorescence 635 nm, higher = more signal;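 note: E7 fragment applied at 1 µg/mL in TBST for 1 h at 4 C; score combines spot fluorescence with its signal to noise ratio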
[2] = hepatitis C replication reporter changes, two-sided – Huh7 cells, luciferase reporter, HCV replication inhibitor project, primary screen (AID 1109); conditions: Huh7 HCV replicon luciferase reporter, 48 h; higher = more signal;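 note: huh7 hepatoma cells harbouring a luciferase neomycin HCV replicon reporter; luciferase luminescence as measure of HCV replicon replication; test concentration not given here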
[3] = biological target: Left-right determination factor 2 (Homo sapiens) (UniProt O00292); assay: small molecules binding LEFTY2 protein – biochemical, small-molecule microarray, 635 nm fluorescence scan, primary screen (AID 1110); conditions: higher = more signal
Chain of Left-right determination factor 2 (Homo sapiens) (O00292 whole entry, looked up): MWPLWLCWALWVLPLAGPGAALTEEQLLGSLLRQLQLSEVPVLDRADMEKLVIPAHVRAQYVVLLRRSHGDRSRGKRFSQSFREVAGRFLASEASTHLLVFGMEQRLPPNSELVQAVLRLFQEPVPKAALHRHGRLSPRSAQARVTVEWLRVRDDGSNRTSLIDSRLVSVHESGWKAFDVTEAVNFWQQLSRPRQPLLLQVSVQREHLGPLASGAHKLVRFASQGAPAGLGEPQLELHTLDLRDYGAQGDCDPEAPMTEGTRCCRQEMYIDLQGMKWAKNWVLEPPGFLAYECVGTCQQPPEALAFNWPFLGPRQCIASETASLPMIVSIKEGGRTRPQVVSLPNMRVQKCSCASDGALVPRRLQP

[4] = biological target: Calmodulin-1 (Homo sapiens) (UniProt P0DP23); assay: small molecules binding calmodulin-1 with EGTA – biochemical, small-molecule microarray, Cy5-labelled CALM1, profiling panel (AID 1111); conditions: Cy5-CALM1 binding fluorescence, higher = more signal;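 note: labelled calmodulin applied in Tris saline Tween buffer holding calcium plus EGTA and DTT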
[5] = biological target: Calmodulin-1 (Homo sapiens) (UniProt P0DP23); assay: small molecules binding Ca-loaded calmodulin-1 – biochemical, small-molecule microarray, Cy5-labelled CALM1, plus calcium, artefact control for SMM control-protein annotation, profiling panel (AID 1112); conditions: Cy5-CALM1 binding fluorescence, higher = more signal;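 note: score merges spot fluorescence with signal to noise from triplicate slides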
[6] = probe aWnt5a binding to arrayed compounds – biochemical, biotinylated probe, 635/667 nm fluorescence, primary screen (AID 1113); conditions: small-molecule microarray, higher = more signal;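 note: score merges 667 nm fluorescence intensity with signal-to-noise per printed feature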
[7] = probe aShh binding to arrayed compounds – biochemical, biotinylated probe, 635/667 nm fluorescence, primary screen (AID 1114); conditions: small-molecule microarray, higher = more signal;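 note: probe is biotin-labelled aShh protein from a stem cell growth factor screen; measures binding of labelled protein to compounds printed on the slide; score merges feature fluorescence at 667 nm with signal-to-noise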
[8] = probe aNog binding to arrayed compounds – biochemical, biotinylated probe, 635/667 nm fluorescence, primary screen (AID 1115); conditions: small-molecule microarray, higher = more signal;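 note: probe is biotinylated aNog protein used at 0.15 µg/mL for 1 h at 4 C; z-score combines 667 nm fluorescence of each spot with its signal to noise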
[9] = biological target: Torsin-1A-interacting protein 1 (Homo sapiens) (UniProt Q5JTV8); assay: compound microarray binding of lysate hLAP1 – cell lysate, small-molecule microarray, COS7 lysate, 635/667 nm fluorescence, primary screen (AID 1116); conditions: 635 nm fluorescence, higher = more signal
Chain of Torsin-1A-interacting protein 1 (Homo sapiens) (Q5JTV8 whole entry, looked up): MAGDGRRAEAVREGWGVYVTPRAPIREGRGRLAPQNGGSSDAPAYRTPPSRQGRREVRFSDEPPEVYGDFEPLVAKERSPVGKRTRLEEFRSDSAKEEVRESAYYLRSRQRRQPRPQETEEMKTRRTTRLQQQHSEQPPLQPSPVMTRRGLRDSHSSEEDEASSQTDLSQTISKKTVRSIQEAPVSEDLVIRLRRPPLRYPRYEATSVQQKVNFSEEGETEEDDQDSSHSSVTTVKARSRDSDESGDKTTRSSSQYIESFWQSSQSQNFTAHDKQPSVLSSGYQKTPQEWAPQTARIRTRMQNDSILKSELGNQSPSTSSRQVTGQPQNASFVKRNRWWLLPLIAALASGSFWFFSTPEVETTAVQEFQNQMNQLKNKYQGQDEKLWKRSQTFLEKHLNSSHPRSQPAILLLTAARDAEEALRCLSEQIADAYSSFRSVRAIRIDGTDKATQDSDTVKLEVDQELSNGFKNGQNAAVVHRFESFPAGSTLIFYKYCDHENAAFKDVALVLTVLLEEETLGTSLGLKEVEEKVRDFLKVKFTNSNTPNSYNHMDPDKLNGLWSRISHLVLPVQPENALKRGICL

[10] = biological target: Alpha-bungarotoxin (Bungarus multicinctus) (UniProt P60615); assay: compounds binding labelled alpha-BTX control protein – biochemical, small-molecule microarray, Alexa647 label, 635/667 nm fluorescence, artefact control for SMM control protein annotation, profiling panel (AID 1117); conditions: alpha-BTX-A647 binding fluorescence, higher = more signal
Chain of Alpha-bungarotoxin (Bungarus multicinctus) (P60615 whole entry, looked up): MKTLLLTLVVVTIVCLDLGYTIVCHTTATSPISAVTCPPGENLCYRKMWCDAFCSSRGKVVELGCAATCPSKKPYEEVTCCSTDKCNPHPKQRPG

Structure (SMILES)	composite z-score [1]	z-score [2]	composite z-score [3]	composite z-score [4]	composite z-score [5]	composite z-score [6]	composite z-score [7]	composite z-score [8]	composite z-score [9]	composite z-score [10]
N#Cc1ccc(NN2C(C(O)C3CCCCC3)C=CC3C(=O)N(c4ccccc4)C(=O)C32)cc1 (stereo not given)	1.48	-0.785	0.0137	1.82	0.779	0.0859	0.294	1.32	-0.102	1.09
CN(C)CCCCCCNC(=O)[C@H]1C[C@H]2C(=O)N[C@@H](CCCCN)C(=O)N2[C@H]1c1ccc(O)cc1	1.48	-0.181	1.56	2.01	1.14	0.914	2.1	3.38	4.52	2.42
COc1ccc(NN2C(C(O)c3ccc(OC)c(OCc4ccccc4)c3)C=CC3C(=O)N(C4CCCCC4)C(=O)C32)cc1 (stereo not given)	1.4	-1.21	-0.167	1.15	0.63	0.135	0.213	0.751	0.637	1.82
C=CC[C@]1(C(=O)N2CCOCC2)N=C(c2ccc(OCCCO)cc2)O[C@H]1c1ccccc1	1.18	-0.716	-0.42	0.732	1.14	-0.0512	0.218	1.53	2.09	2.05
C=CCNC(=O)[C@H]1[C@@H]2C(=O)O[C@@H](c3ccccc3)[C@@H](c3ccccc3)N2[C@@H](c2ccc(O)cc2)[C@]12C(=O)N(C(=O)OCCOC)c1ccc(C#CCCO)cc12	0.889	-0.605	-0.166	0.0387	0.171	-0.185	0.0639	-0.332	1.35	1.25
COC(=O)c1ccc(OC)c(/C=C\CC(OC(C)=O)c2ccccc2)c1 (stereo not given)	-0.5	-1.14	0.374	0.461	0.193	-0.237	0.0668	-0.397	-0.129	0.808
O=C1[C@]2(CO)C=C(Br)[C@@H](C[C@@H]2c2ccccc2)[C@@]12CO2	-0.728	-3.08	0.218	-0.567	-0.322	-0.0165	-0.221	-0.158	-0.563	-0.0487
COc1ccc(C(O)C2C=CC3C(=O)N(C)C(=O)C3N2Nc2ccccc2)cc1OCc1ccccc1 (stereo not given)	1.43	-0.685	0.195	1.52	0.519	-0.0529	-0.221	0.289	1.25	1.79
